# Bioassay records deposited in PubChem BioAssay by National Center for Advancing Translational Sciences (NCATS).
# Shown are actives, neighbours in structure and some others; about 11% of the full set was active somewhere.
# NIH3T3 tox – NIH 3T3 cell cytotoxicity | NIH 3T3 viability, CellTiter-Glo ATP luminescence, 48-72 h | Potency, µM (top dose mostly 96.7 µM), hits mostly inhibitors | 94,000 tested, 4.3% active; further: nearly all actives have a fitted effect of over 55% in size
#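 Luminescent ATP readout (CellTiter-Glo, 10 min RT) after 48 or 72 hr compound exposure of NIH 3T3 cells seeded at 400 cells/well in 1536-well format; quantitative HTS.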
# NPR1 antag – blocks ANP-stimulated signaling of human Npr1 receptor. P16066. HEK293 hNpr1 GloSensor cGMP, ANP-stimulated luminescence. Potency, µM (series often up to 46.3 µM), usual class: inhibitors. 76,000 tested, 1.6% active; calls by dose curve; further: nearly all actives have a fitted effect of over 60% in size
#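 HEK293 cells stably expressing human Npr1 and cGMP GloSensor pGS-40F, loaded 2 h with 2% GloSensor reagent, given compound 30 min at room temperature. Luminescence read before and 20 min after 0.1 nM hNppA.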
# Luciferase inh – blocks purified firefly luciferase enzyme activity; P08659; purified P. pyralis luciferase, luminescence, biochemical; Potency, µM (series often up to 115 µM), most hits filed as inhibitors; 76,000 tested, 2.5% active; further: nearly all actives have a fitted effect of over 65% in size
# Target sequence (P08659 whole entry, looked up): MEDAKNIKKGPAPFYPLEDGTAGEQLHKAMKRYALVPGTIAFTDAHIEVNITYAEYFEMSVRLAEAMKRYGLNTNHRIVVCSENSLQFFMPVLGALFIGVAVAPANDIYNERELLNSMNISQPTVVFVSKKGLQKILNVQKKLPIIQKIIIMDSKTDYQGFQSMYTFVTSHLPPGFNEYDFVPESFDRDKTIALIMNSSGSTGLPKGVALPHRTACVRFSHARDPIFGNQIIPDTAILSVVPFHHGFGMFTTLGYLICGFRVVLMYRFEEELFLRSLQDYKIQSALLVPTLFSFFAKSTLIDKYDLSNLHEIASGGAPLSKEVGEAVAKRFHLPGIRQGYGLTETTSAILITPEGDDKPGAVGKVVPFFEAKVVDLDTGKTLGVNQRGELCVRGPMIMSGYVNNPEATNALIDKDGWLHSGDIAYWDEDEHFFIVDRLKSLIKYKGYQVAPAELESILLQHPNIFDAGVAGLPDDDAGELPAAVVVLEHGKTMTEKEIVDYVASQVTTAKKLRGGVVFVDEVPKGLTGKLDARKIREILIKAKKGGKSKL
#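 Cell-free enzyme assay, 10nM P. pyralis luciferase, luciferin and ATP each at 10uM. Inhibition profiled over a 6-point titration, read as luminescence.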
# HEK cytotox – cytotoxic compounds in HEK 293 cells; Potency, µM (highest dose often 115 µM), most hits filed as inhibitors; 94,000 tested, 6.6% active; HEK 293 viability, ATP luminescence (CellTiter-Glo), 48-72 h; further: nearly all actives have a fitted effect of over 60% in size
#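 Read-out: CellTiter-Glo ATP luminescence. Cells: HEK 293, 250 cells/well. Exposure: 48 or 72 hr, 37 degree Celsius.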
# Hits are given with their value; . = inactive; ? = inconclusive; / = not tested or not shown. Unless noted, the call rests on the fitted dose curve; in most records, active means well fitted curve in the direction sought with a large enough effect; inconclusive means small, poorly fitted or top-dose-only effect, or another doubt; inactive means no such curve, though single readings can be large; an effect the other way counts as inactive or inconclusive.
SMILES,NIH3T3 tox,NPR1 antag,Luciferase inh,HEK cytotox
CN(C)c1ccc(-c2ccnc(N[C@H]3CO[C@H]4[C@@H]3OC[C@H]4OC(=O)Nc3cccc(C#N)c3)n2)cc1,?,?,.,14µM
CCCN(C)C(=O)c1cn2cc(-c3cccc(Cl)c3)n(CC=C(C)C)c(=O)c2n1,39.8µM,.,.,28.2µM
Cc1ccc(-c2cccc(CN3CCCC(NC(=O)C4CCCC4)C3)c2)cc1Cl (stereo unspecified),.,/,/,.
O=C1Nc2ccccc2C2(CCN(C(=O)OCc3ccccc3)C2)O1 (stereo unspecified),?,.,.,?
COC(=O)[C@H](Cc1ccc(OC)cc1)NC(=O)[C@H]1CN(C(C)=O)CCN1C(=O)C1CCCCC1,?,.,.,.
COc1ccccc1-c1ccc(CN2CCCCC2C(=O)NCc2ccc(F)cc2F)cc1 (stereo unspecified),?,/,/,20µM
O=C(c1ccccn1)N1CC(n2cc(COCc3ccccc3)nn2)C1,.,/,/,.
O=C(NC1CCCN(c2cc(-c3ccccc3)[nH]n2)C1)c1c[nH]c2ccccc12 (stereo unspecified),?,.,40µM,?
COc1cc(NC(=O)c2cc3n(n2)CC(c2ccc(Cl)cc2)OC3)cc(OC)c1OC (stereo unspecified),?,.,.,45µM
O=C1COCC2(CN(Cc3cc(F)ccc3F)C2)CN1Cc1ccccc1,.,.,.,100µM
Cc1ccc(-c2cccc(CN3CCCC(NC(=O)NC4CCCC4)C3)c2)cc1Cl (stereo unspecified),.,/,/,.
N#Cc1cccnc1-c1ccc(C(=O)N2CCC(NC(=O)C3CC3)CC2)cc1,.,/,/,.
CN(C)[S+](=O)([O-])c1ccc2c(c1)OCCN(Cc1ccc(F)cc1F)C2,?,?,.,?
Cc1nc2n(c1C(=O)NCc1cccs1)CCC(Nc1ccccc1)C2 (stereo unspecified),?,.,.,?
Cc1cccc(CN2CCCN(S(=O)(=O)c3cn(C)cn3)C(c3ccccc3)CC(=O)NCC2)c1 (stereo unspecified),.,.,.,.
O=C(c1ccsc1)N1CCCn2cc(-c3ccccc3)nc21,.,.,40µM,?
CN(C)C[C@@H]1CN(S(C)(=O)=O)C[C@H]1NC(=O)C1(c2ccccc2)CCCC1,.,.,.,.
O=C(NCCOc1ccccc1)c1ccc2c(c1)OCCN(CCC(F)(F)F)C2,.,.,40µM,?
CCOC(=O)[C@H]1C[C@]2(CCCCN(C)C2=O)N(C(=O)C2CC2)[C@H]1c1ccccc1,?,/,/,.
Cc1ccccc1-c1cn[nH]c1C1CCN(C(=O)c2cnn3ccccc23)CC1,?,.,.,?
O=C(C1CCCN(Cc2cccc(-c3ccc(F)cc3F)c2)C1)N1CCOCC1 (stereo unspecified),.,/,/,?
CSc1ccc(-c2cccc(CN3CCC(NC(=O)c4ccccc4Cl)CC3)c2)cc1,?,/,/,40µM
CC(=O)NC[C@@H]1C=C(C)[C@H](Cc2nc3ccccc3n2C)C[C@H]1C(C)C,79.4µM,?,.,35.5µM
CCn1cc(S(=O)(=O)N2CCC(c3noc(COCc4ccccc4)n3)CC2)cn1,.,/,/,.
Cc1nn(-c2ccc(C(C)C)cc2)c(C)c1[C@@H]1C=C[C@@H](NCc2cccc(Cl)c2)C1,12.6µM,?,44.7µM,10µM
SMILES,NIH3T3 tox,NPR1 antag,Luciferase inh,HEK cytotox
Cc1nc(-c2ccc(Cl)cc2)n(Cc2ccc(F)c(F)c2)c(=O)c1CCO,?,.,.,45µM
CCCc1nc(C)cc(N2CCC(NCCc3ccc(Cl)cc3)CC2)n1,?,.,.,14µM
O=[S+]([O-])(Nc1nncs1)c1ccc2c(c1)OCCN(Cc1cccs1)C2,25.1µM,.,.,.
COc1ccc(-c2cnc([C@@H]3COCCN3Cc3ccccc3O)[nH]2)cc1,?,.,.,.
Cc1csc(NC(=O)c2nc3c(o2)CCN(CC2CC2)CC3)n1,?,.,18µM,.
O=C(NCC(F)(F)F)C1CCN(c2nccc(Nc3ccccc3F)n2)CC1,.,/,/,?
Cn1cccc1C(=O)NCC1Cn2cccc2C(=O)N1Cc1cccnc1 (stereo unspecified),.,/,/,.
CNC(=O)N1CCC(C2CCN(C(=O)CCCc3ccccc3)C2)CC1 (stereo unspecified),.,.,25.1µM,.
O=C(NCCNC(=O)c1ccc(C(F)(F)F)cc1)c1ccc(-c2cncnc2)cc1,.,/,/,.
CCCN1C(=O)CCc2cc(NC(=O)c3ccc(C)s3)ccc21,?,.,?,35.5µM
Cc1cc(C)n(CCc2c(-c3ccccc3)ncn2CCCc2cccnc2)n1,50µM,.,.,.
CN1C(=O)C2(CCN(Cc3ccccc3)C2)c2ccccc21 (stereo unspecified),?,.,.,100µM
COc1ccc(CNC(=O)c2ccc(-c3ccc(N4CCSCC4)nc3)cc2)cc1OC,?,10µM,?,?
COC(=O)[C@@H]1Cc2c([nH]c3ccccc23)[C@H]2C[C@H](NCCc3cnc[nH]3)C[C@@H](c3ccccc3F)N21,?,.,.,22.4µM
CC1=C[C@@H](CN2CCC(CO)CC2)[C@H](C(C)C)C[C@H]1Cc1nnc(-c2ccncc2)o1,.,.,.,.
CCc1ncc(-c2c(-c3ccccc3)ncn2CCCOc2cccnc2)cn1,.,.,.,.
CC(C)(C)c1ccc(-c2cc(C[C@H]3CNCC[C@H]3CC(=O)N3CCN(c4ccc(F)cc4)CC3)no2)cc1,?,.,.,?
COc1ccccc1-c1cccc(C(=O)N2CCC[C@H]2C(=O)NCc2cccs2)c1,.,/,/,79µM
O=C(NCc1ccc2c(c1)OCO2)c1ccc(-c2ccc(N3CCSCC3)nc2)cc1,?,.,?,?
CC(c1cccc(CN2CCC(CO)(CN3CCCC3)CC2)c1)N(C)C (stereo unspecified),?,.,.,?
Cc1nc(CN2C(=O)OC3(CCN(Cc4ccc(C(C)C)cc4)CC3)C2(C)c2ccccc2)cs1 (stereo unspecified),45µM,.,.,?
O=C(Nc1cccc(C(F)(F)F)c1)c1nc2c(o1)CCN(CC1CC1)CC2,?,.,.,?
COCc1ccc2c(c1)c(OC(C)(C)C(=O)N1CCN(CCO)CC1)nn2Cc1cccnc1,35µM,.,.,.
COCCc1noc(-c2nc(-c3ccc4c(c3)OCO4)no2)n1,.,.,18µM,?
CNC(=O)CCn1ncc2cc(OCc3ccccc3-c3cncc(OC)c3)ccc21,?,.,22.4µM,79.4µM
SMILES,NIH3T3 tox,NPR1 antag,Luciferase inh,HEK cytotox
Cc1noc(C)c1-c1cc2cc(CO)oc2c(NC2CCN(C)CC2)n1,44.7µM,.,.,?
COC[C@@H]1CCCN1Cc1cn(-c2ccccc2)nc1-c1ccc(OC)cc1F,?,.,?,?
CCOC(=O)C1CCCN(C(=O)C2CCc3nnc(C4CC4)n32)C1 (stereo unspecified),25.1µM,/,/,?
COc1ccc(-c2noc([C@@H]3C[C@H](NCc4cccc(C#N)c4)CN3C)n2)cc1,?,.,40µM,?
CC(C)CCNC(=O)c1cnc2c(c1)N(C(=O)Cc1ccc(C(C)C)cc1)CCC2,100µM,.,.,100µM
O=C(NCc1ccccn1)c1cn2cc(-c3ccc(C(F)(F)F)cc3)sc2n1,.,/,/,.
Cc1csc(Nc2ccc3c(n2)CN(Cc2ccc(F)cc2)C(=O)CO3)n1,?,?,.,8.91µM
CC1=C[C@@H](CNC(=O)c2cnccn2)[C@H](C(C)C)C[C@H]1Cc1nnc(-c2ccccc2F)o1,?,.,.,35.5µM
Cc1cc(C)c(CNC(=O)c2cc(-c3cccc4[nH]ccc34)cc3ncn(C)c23)c(=O)[nH]1,?,.,.,?
COCc1ccc2c(c1)c(OC(C)(C)C(=O)NCC[S+](C)(=O)[O-])nn2Cc1ccccc1,35µM,.,.,.
c1ccc(OCc2noc(CN3CCN(C(c4ccccc4)c4ccccc4)CC3)n2)cc1,.,.,.,?
Cc1cn2nc(C(=O)Nc3ccc(Cl)cc3)cc2c(N(C)Cc2ccccc2)n1,.,.,.,.
